This is an account of results in ChEMBL document CHEMBL3988442, “University of Dundee, Small-Polar-MMV Screening Library” (2021).

Structures are written as SMILES. Hit rate of the full screen: of about 38,000 compounds, about 1,200 (3.2%) showed an effect of 50% or more. The median lay at about -58%. Only a selection was taken, and strong results are over-represented in it overall.

This experiment concerns Plasmodium falciparum. The experiment is described as follows: Calibr Malaria Delayed Death Assay SOP. The following applies: concentration 4.99e-06 (unit not given; other assays of the set use mol/L). Also noted: scale not given: in the data most compounds retested in dose-response had high values. Format: functional, organism-based.
`O=C(O)C(F)(F)F.O=C(O)C(F)(F)F.c1cnc(N2CCC3(CCN(CC4CCCC4)CC3)C2)nc1`: the “Percent Effect” value is on record as 42.2%. With `CC(=O)N1C[C@H](NS(=O)(=O)c2cccc(Cl)c2)[C@@H](C(C)C)C1`, the “Percent Effect” value amounted to -122%. Regarding `Cc1cnccc1N1CCN(C[C@]2(O)CCCN3CCCC[C@@H]32)CC1`, the “Percent Effect” value was found to be 73.88%.

With `CCN1CCO[C@@H]2CN(S(=O)(=O)c3cccs3)CC[C@@H]2C1.O=C(O)C(F)(F)F`, the “Percent Effect” value is listed as 37.95%. On to `CCN(CC)CC1CN(Cc2nccs2)Cc2nccn2C1.O=C(O)C(F)(F)F.O=C(O)C(F)(F)F` (stereo unspecified), for which the “Percent Effect” value was 18.43%.

On to `CCN(CC)c1nc(C)cc(C(=O)Nc2ccc(Br)cc2)n1`, for which the “Percent Effect” value was -6.909%. In the case of `CCn1nc2c(cc1=O)CN(Cc1nc(CCOC)no1)CC2` it was -158.3%; in that of `CN(C)C1CCN(c2cc(-c3ccccc3)nc3ccnn23)C1` (stereo unspecified), 51.07%; in that of `Cc1cc(C)c2[nH]c(=O)c(CN3CCC(O)(CN(C)C)C3)cc2c1` (stereo unspecified), 5.101%. On to `Cc1cc(NCCc2nc(C)cs2)nc(-c2cccnc2)n1`, for which the “Percent Effect” value was -152.4%. As for `Cc1ccc(C(=O)N2CC[C@@]3(O)CCCC[C@H]3C2)cc1`, the figure is -98.64%; as for `Cc1ccc(S(=O)(=O)NCCCN2CCC(O)CC2)cc1Cl`, 19.72%; as for `Cc1nc(C2CCNCC2)cc(N2CCOc3ccccc3C2)n1`, 46.26%. In the case of `CCC[C@@H]1CN(C(=O)c2cc(-c3cccs3)n(C)n2)C[C@H]1N(C)C` it was -67.73%. As for `Cc1nn(CC(C)C)c(N(C)C)c1CNCc1ccc(CO)c(F)c1`, the figure is -6.96%; as for `Cc1nc2ccccc2nc1CN1CCCC1c1c(C)nn(C)c1C` (stereo unspecified), 56.82%. `CCN1C(=O)CCCC12CCCN(C(=O)c1ccncc1F)C2.O=C(O)C(F)(F)F` (stereo unspecified): the “Percent Effect” value is -52.32%. Turning to `Cc1n[nH]cc1CNC(=O)Nc1cccc(OCC(F)(F)F)c1`, the “Percent Effect” value is listed as -36.62%. In the case of `CCOCCNC(=O)c1cccnc1Sc1cc(OC)ccc1OC` it was -83.15%. `Cc1ccoc1C(=O)N1CCCC(CNS(C)(=O)=O)C1` (stereo unspecified): the “Percent Effect” value is given as -23.43%. In the case of `CC(NCCCc1cnn(C)c1)c1ccc(Cl)s1` (stereo unspecified) it was 14.15%; in that of `CN1CCN(c2ccccc2NC(=O)NCCc2ccc(O)cc2)CC1`, -22.54%. As for `NC(=O)CCC1CCCN(c2ccc3c(Cl)ccnc3c2F)C1` (stereo unspecified), the figure is -15.33%.

With `Fc1ccc(C2CN(CCc3ccncc3)CCO2)cc1` (stereo unspecified), the “Percent Effect” value is reported as -59.94%.

Take `CCC1(CC)CC(=O)N(CC(O)c2cc(F)ccc2F)C1=O` (stereo unspecified): the “Percent Effect” value is -120%. In the case of `O=c1cc(N2CCCCC2)cnn1CC(O)C(F)(F)F` (stereo unspecified) it was -156.3%; in that of `O=C(NC[C@H]1OC[C@@H]2CN(Cc3ccco3)CC[C@@H]21)c1cscn1.O=C(O)C(F)(F)F`, -201.4%. In the case of `CNc1nc(C)c(C(=O)N2C[C@@H](C(=O)O)[C@H](C3CC3)C2)s1` it was -129.8%. For the compound `CCc1cnc(C)nc1NCCN1CCC(O)CC1`, the “Percent Effect” value is recorded as -33.54%.

Take `COCCC(=O)Nc1nc2c(OC)cc(F)cc2s1`: the “Percent Effect” value is -96.38%. In the case of `COc1ccc(-c2cc(CNc3ncnc4c3CCNCC4)no2)cc1` it was 13.56%. As for `CCn1nc(C)cc1C(=O)N1C[C@@H]2C[C@@H](c3noc(C)n3)O[C@@H]2C1`, the figure is -70.6%; as for `CCn1cc(CN2CCCN(C(=O)CCN3CCCC3=O)CC2)cn1`, -110.7%. As for `Cc1ccc(OCCNC(=O)C2CCOCC2)c(C)c1`, the figure is -53.04%; as for `Fc1ccc(C2(CNC3=NCCN3)CCCC2)cc1.I`, 83.26%. Consider `O=c1[nH]cccc1-c1nccc(C2(c3ccccc3Cl)CCNCC2)n1`, for which the “Percent Effect” value is -5.024%. In the case of `c1csc(N2CCN(Cc3cc4n(n3)CCNC4)CC2)n1` it was -68.56%; in that of `CC(C)N(C)Cc1cnc2n1CCN(CCc1ccccc1)C2.O=C(O)C(F)(F)F.O=C(O)C(F)(F)F`, 0.4179%; in that of `Nc1nc2c(c(N3CCCC(CN4CCCC4=O)C3)n1)CCNCC2` (stereo unspecified), -109.9%. As for `Cc1cc(CN(C)C(=O)c2ccc(OCC(F)(F)F)nc2)no1`, the figure is -117.9%; as for `CCS(=O)(=O)N1CCCn2c(nc(CN3CCCC3)cc2=O)C1`, -41.77%; as for `CS(=O)(=O)CCCNCc1c(Cl)cccc1N1CCCC1`, 71.32%.

In the case of `CN(Cc1ccccc1)c1ncccc1CNC(=O)c1ccnn1C`, the “Percent Effect” value is recorded as -17.51%. In the case of `Cc1ccc(CNC(=O)CN(C)CC2CCN(CCO)CC2)s1` it was -11.16%; in that of `COc1nccnc1-c1cc(NC2CCNCC2)nc2[nH]ccc12`, -131.1%. In the case of `O=C(NC1CC1)C1CCN(c2cccc(C(F)(F)F)n2)CC1` it was 78.5%. In the case of `Cc1nc2c(c(NC(C)c3nnn[nH]3)n1)Cc1ccccc1OC2` (stereo unspecified) it was -22.04%; in that of `COCCN(CC1CCCN(C2Cc3ccccc3C2)C1)C(=O)CSC` (stereo unspecified), -1.59%; in that of `CCn1ccc(-c2cc(C(=O)O)n3nc(C)c(Cl)c3n2)n1`, -42.05%.

Turning to `O=C(CCc1ccccn1)N1CCCC(N2CCNC2=O)C1` (stereo unspecified), the “Percent Effect” value is given as -153%. In the case of `CC(c1ccc(F)cc1F)N1CCN(CCC(=O)NC(N)=O)CC1` (stereo unspecified) it was 63.51%.

With `NC(=O)C1CCN(CCCNC(=O)Nc2nccs2)CC1`, the “Percent Effect” value was -52.35%.

Turning to `CCC(=O)N1CC[C@H]2[C@H](C[C@@H](Cn3cccn3)N2c2nccs2)C1.O=C(O)C(F)(F)F.O=C(O)C(F)(F)F`, the “Percent Effect” value is -17.69%. For the compound `Cn1cnnc1C1CCCN1C(=O)Nc1cccc(OC(F)F)c1` (stereo unspecified), the “Percent Effect” value is on record as -73.45%. With `O=C1NC(c2ccccc2)=N[C@@]12CC[C@@H]1CN(Cc3ccco3)C[C@@H]12`, the “Percent Effect” value was 17.95%. With `CC1(C)CC(=O)c2cnc3nc(N4CCCCC4)nc(O)c3c2C1`, the “Percent Effect” value is listed as -100.7%.

Regarding `CC(C)n1ccnc1CN1CCOC(CCc2ccccc2)C1` (stereo unspecified), the “Percent Effect” value was 7.997%. In the case of `COc1ccccc1N1CCC(CNCc2cccc(O)c2)C1` (stereo unspecified) it was 55.7%; in that of `COc1cccc(CNc2cc(C)nc(-c3ccncc3)n2)c1O`, -16.17%; in that of `O=S(=O)(c1ccccc1)N1CCC[C@]2(C[C@@H](OCC3CC3)CO2)C1`, -64.42%. Regarding `CN(C)CC(=O)N1CCC2(CCc3ccc(-c4ccncc4)cc32)CC1.O=C(O)C(F)(F)F.O=C(O)C(F)(F)F`, the “Percent Effect” value is given as -49.14%. In the case of `CCn1nc(C)c2ccn(CC(=O)NC(C)C)c(=O)c21` it was -79.05%; in that of `CC(=O)N1CCN(CCNS(=O)(=O)c2cccc(F)c2)CC1`, -79.38%; in that of `CC(C)N1[C@H](Cn2cccn2)C[C@@H]2CN(Cc3ccoc3)CC[C@@H]21.O=C(O)C(F)(F)F.O=C(O)C(F)(F)F.O=C(O)C(F)(F)F`, 39.12%.

Turning to `CCC(CC)NC(=O)c1cccnc1N1CCCC1c1ccccn1` (stereo unspecified), the “Percent Effect” value is reported as -135.6%. In the case of `CN1CCC2(CC1)CN(C(=O)c1ccncc1)Cc1ccccc12` it was -65.66%; in that of `Cc1cc(N(C)CCN(C)C2CCCC2)n2nc(C)cc2n1`, 53.42%. In the case of `Cc1cccc(NC(=O)C2(n3cnnn3)CCCCC2)n1` it was -65.2%. In the case of `CN(C)C(=O)C1(Oc2ccc(Cl)cc2)CCNCC1` it was 48.49%; in that of `CN(C)c1ncccc1NC(=O)C1CN(Cc2ccccc2)CCO1` (stereo unspecified), -7.192%. As to `Cc1ccc(NC2CCN(C(=O)COc3ccccc3)CC2)nn1`, the “Percent Effect” value was -125.7%. As for `CC1CCN(Cc2ccc(CNC(=O)c3ccn(C)c(=O)c3)cc2)CC1`, the figure is -16.27%; as for `CC(C)c1cc(NC(=O)CN2CCCC2Cn2cncn2)on1` (stereo unspecified), -56.31%; as for `Cn1cc(CN2C[C@@H]3COC[C@]3(COCC3CC3)C2)cn1.O=C(O)C(F)(F)F`, -16.85%.

Regarding `Cc1cc(C)n(C2CN(CCc3ccncc3)C2)n1`, the “Percent Effect” value is -117%.

Consider `CC(Cn1cccn1)NC(=O)N(C)Cc1ccsc1` (stereo unspecified), for which the “Percent Effect” value is listed as -57.89%. As for `CC(C)c1n[nH]c(C(=O)Nc2cc[nH]n2)c1Br`, the “Percent Effect” value is on record as -216.8%. As for `CCN(C)CC1CCN(C(=O)Nc2ccc(C)cc2)C1` (stereo unspecified), the figure is -13.91%; as for `COc1c(CNCCc2c[nH]c3cc(F)ccc23)c(C(C)C)nn1C`, 59.46%; as for `Cn1cccc1C(=O)N1Cc2c(CN3CCCCC3)nn(C)c2C1`, -1.788%. In the case of `CC(C1CCN(Cc2ccc(OC(F)F)cc2)CC1)N1CCOCC1` (stereo unspecified) it was -27.61%. With `COc1ccc(-c2csc3c2c(N)nc(=O)n3CCCN(C)C)cc1`, the “Percent Effect” value worked out at 54.04%. As for `CO[C@@H]1CCN(Cc2ccoc2)[C@H]1Cc1ccccc1.O=C(O)C(F)(F)F`, the figure is 59.96%; as for `COCC(=O)N1CCC(Oc2cccc(C)c2)CC1`, -129.3%; as for `COC(C)Cc1nc(-c2cnn3c(C)cc(C)nc23)no1` (stereo unspecified), -0.05951%. As for `Cc1ccc(S(=O)(=O)N(CC(N)=O)CC(C)C)cc1C`, the figure is -27.83%.

Turning to `O[C@H]1[C@H](n2cc(CN3CCCC3)nn2)c2ccccc2C12CCNCC2`, the “Percent Effect” value turned out to be 62.81%. As for `CC(O)CCN(C)C(=O)Nc1cccc(F)c1` (stereo unspecified), the figure is -108.7%; as for `CCOCC1CN(CC2CC2)Cc2nn(C)cc21.O=C(O)C(F)(F)F` (stereo unspecified), -95.19%. In the case of `Cc1ccc2c(c1)OCCCC2NC1CCN(C)CC1` (stereo unspecified) it was 47.45%; in that of `NC1CCCN(Cc2cccc(C(F)(F)F)c2)C1=O` (stereo unspecified), -34.65%. Consider `CC(C)C(=O)Nc1ccc2c(c1)ncn2CC(=O)NCCN(C)C`, for which the “Percent Effect” value was -104.6%. In the case of `CC(C)NC(=O)N1CC[C@@H](N(C)C)[C@@H]1Cc1ccccc1.O=C(O)C(F)(F)F` it was 14.09%. In the case of `COc1cccc(CN2CC(O)CN(C(=O)C(C)(C)C)CC2=O)c1OC` (stereo unspecified) it was -124%; in that of `O=C(NC1CC1)c1cc2c(s1)CCN2C(=O)C1CC1`, -64.25%; in that of `Cn1cc(CN2CCC3(CC2)CN(c2cccnc2)C(=O)CO3)cn1`, -97.96%. In the case of `COCCN(C)c1nc(-c2ccncc2)nc2c1CCN(C(C)=O)C2` it was -64.34%.

As to `O=C(O)C(F)(F)F.O=C(O)C(F)(F)F.c1ccc(COC[C@@H]2CCC[C@]23CN(Cc2nccs2)CCO3)nc1`, the “Percent Effect” value is on record as -24.57%.

Regarding `Cn1cc(C[C@H]2[C@H](O)CCN2Cc2ccc(F)cc2)cn1.O=C(O)C(F)(F)F`, the “Percent Effect” value is on record as 1.719%. As for `Fc1cccc(CN2CCOC3(COCCN(CC4CC4)C3)C2)c1.O=C(O)C(F)(F)F.O=C(O)C(F)(F)F` (stereo unspecified), the figure is 61.62%; as for `Cc1cc(N2CCCN(c3ccnc(C)c3)CC2)ccn1`, -92.15%.

Consider `O=C(O)C(F)(F)F.c1cncc(CN2C[C@H]3CCC[C@@H](CNc4cnccn4)[C@H]3C2)c1`, for which the “Percent Effect” value is -3.57%. As for `CN(C(=O)Nc1nncs1)C1CCN(c2ccccc2Cl)C1=O` (stereo unspecified), the figure is -21.66%; as for `CC(C)[C@H]1CN(C2Cc3ccccc3C2)C[C@@H]1NS(=O)(=O)N(C)C`, 61.34%. In the case of `CN(C)CCCn1ccnc1C1CCCN(c2ncc(Cl)cc2F)C1` (stereo unspecified) it was 83.94%; in that of `CCN1CCN(S(=O)(=O)c2cc(C)c(Cl)cc2C)CC1`, 16.43%; in that of `CCC(C)NC(=O)NCCC(=O)N1CCN(c2ccccn2)CC1` (stereo unspecified), -19.73%. As for `Cc1cccc(CN2CCc3ncnc(N4CCCC4)c3CC2)n1.O=C(O)C(F)(F)F`, the figure is -17.07%; as for `Cc1ccc(S(=O)(=O)CCC(=O)N(C)Cc2cnn(C)c2)cc1`, -22.92%; as for `COCCN1C[C@@H]2[C@@H](OC)CCN(Cc3ccc(C)o3)[C@@H]2C1.O=C(O)C(F)(F)F.O=C(O)C(F)(F)F`, 3.217%.

With `Cc1nc(NC2(CN3CCCCC3)CCCCC2)c2cnn(C)c2n1`, the “Percent Effect” value came to 54.86%.
